Holding throughout (assay): yeast three-hybrid, YBZ-1, SC-Leu-His + 0.5 mM 3-AT, 4 days
Conditions in all cases: tags: N-Gal4 AD-HA kept; label: inside an RPR1-promoter hybrid RNA with tandem MS2 sites; ssRNA

One assay deals with PUM1 PUF domain R1-GYK (Homo sapiens, UniProt Q14671 828-1176, S863G;R864Y;Q867K). In a few lines:
(§1)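 Sequencing with Illumina followed PCR amplification of the repeat regions from transformants grown four days on SC-Leu (input) or SC-Leu-His + 0.5 mM 3-AT (selection). The transformants were strain YBZ-1 with a LexA–MS2 coat fusion and a HIS3 reporter, carrying Pumilio-1 PUF domain libraries and matching RNA elements. The interaction score is the log change in variant frequency from input to selection, computed in log2 with a pseudocount of 1 for absent variants.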

The target of the next assay is PUM1 PUF domain R5-KRS (Homo sapiens, UniProt Q14671 828-1176, C1007K;Q1011S). In a few lines: as §1
Another assay concerns the target PUM1 PUF domain R5-NVA (Homo sapiens, UniProt Q14671 828-1176, C1007N;R1008V;Q1011A). In a few lines:
as §1

The target of a further assay is PUM1 PUF domain R4-FNI (Homo sapiens, UniProt Q14671 828-1176, N971F;H972N;Q975I). A digest of the protocol:
as §1

A further assay deals with T1, PUM1 PUF domain R6-IWK (Homo sapiens, UniProt Q14671 828-1176, N1043I;Y1044W;Q1047K).
T1 sequence: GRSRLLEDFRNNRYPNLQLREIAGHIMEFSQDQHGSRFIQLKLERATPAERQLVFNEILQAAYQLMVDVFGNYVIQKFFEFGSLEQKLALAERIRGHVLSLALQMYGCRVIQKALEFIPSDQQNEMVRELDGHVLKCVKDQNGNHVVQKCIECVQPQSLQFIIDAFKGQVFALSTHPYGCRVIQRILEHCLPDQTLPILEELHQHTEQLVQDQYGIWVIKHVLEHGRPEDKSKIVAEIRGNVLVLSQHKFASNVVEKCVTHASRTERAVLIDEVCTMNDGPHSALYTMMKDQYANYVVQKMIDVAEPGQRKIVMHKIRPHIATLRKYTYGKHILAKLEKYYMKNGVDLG
In a few lines: as §1

In a further assay the target is PUM1 PUF domain R3-RCD (Homo sapiens, UniProt Q14671 828-1176, C935R;R936C;Q939D). In a few lines:
as §1

The target of another assay is PUM1 PUF domain R7-TVV (Homo sapiens, UniProt Q14671 828-1176, S1079T;N1080V;E1083V). In a few lines: as §1
A further assay concerns the target PUM1 PUF domain R3-VRS (Homo sapiens, UniProt Q14671 828-1176, C935V;Q939S). In a few lines:
as §1

The next assay addresses PUM1 PUF domain R4-MFN (Homo sapiens, UniProt Q14671 828-1176, N971M;H972F;Q975N). In a few lines:
as §1

Another assay addresses PUM1 PUF domain R1-RLV (Homo sapiens, UniProt Q14671 828-1176, S863R;R864L;Q867V). In a few lines:
as §1

Sequence of PUM1 PUF domain R5-KRS (Q14671 828-1176 C1007K/Q1011S): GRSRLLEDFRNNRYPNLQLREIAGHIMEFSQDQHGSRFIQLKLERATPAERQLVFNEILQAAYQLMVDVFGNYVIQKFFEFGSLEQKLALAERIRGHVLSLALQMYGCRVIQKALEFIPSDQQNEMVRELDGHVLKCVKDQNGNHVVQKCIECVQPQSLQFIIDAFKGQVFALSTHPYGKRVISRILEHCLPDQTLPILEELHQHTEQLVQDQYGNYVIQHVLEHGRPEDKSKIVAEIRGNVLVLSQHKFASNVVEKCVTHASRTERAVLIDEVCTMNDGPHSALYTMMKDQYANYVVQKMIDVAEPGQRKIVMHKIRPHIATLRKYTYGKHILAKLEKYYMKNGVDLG

Take “GGCUAGAACUAGUGGAUCCCCCGGCGCCCGGCGGCUCGAGCCCGGGUAAGUGUAAAUGGUCUGCAUGCCGCCGGGCGCCAUGCCUGCAGGUCGACUCUAGAAAACAUG”: in the assay with PUM1 PUF domain R1-GYK, the binding signal is 0.96 log2 enrichment (interaction score).
For “GGCUAGAACUAGUGGAUCCCCCGGCGCCCGGCGGCUCGAGCCCGGGUAAGUGUUAAUAGUCUGCAUGCCGCCGGGCGCCAUGCCUGCAGGUCGACUCUAGAAAACAUG”, the binding signal was 3.41 log2 enrichment (interaction score) with PUM1 PUF domain R5-KRS and 3.11 log2 enrichment (interaction score) with PUM1 PUF domain R5-NVA.
Take “GGCUAGAACUAGUGGAUCCCCCGGCGCCCGGCGGCUCGAGCCCGGGUAAGUGUAUAUAGUCUGCAUGCCGCCGGGCGCCAUGCCUGCAGGUCGACUCUAGAAAACAUG”: the binding signal with PUM1 PUF domain R4-FNI is 2.63 log2 enrichment (interaction score).
With “GGCUAGAACUAGUGGAUCCCCCGGCGCCCGGCGGCUCGAGCCCGGGUAAGUGUCAAUAGUCUGCAUGCCGCCGGGCGCCAUGCCUGCAGGUCGACUCUAGAAAACAUG”, the binding signal with PUM1 PUF domain R5-KRS was 3.74 log2 enrichment (interaction score).
Take “GGCUAGAACUAGUGGAUCCCCCGGCGCCCGGCGGCUCGAGCCCGGGUAAGUGAAAAUAGUCUGCAUGCCGCCGGGCGCCAUGCCUGCAGGUCGACUCUAGAAAACAUG”: in the assay with PUM1 PUF domain R6-IWK, the binding signal is 5.15 log2 enrichment (interaction score).
“GGCUAGAACUAGUGGAUCCCCCGGCGCCCGGCGGCUCGAGCCCGGGUAAGUGUAAUUAGUCUGCAUGCCGCCGGGCGCCAUGCCUGCAGGUCGACUCUAGAAAACAUG”: in the assay with PUM1 PUF domain R3-RCD, the binding signal is 3.1 log2 enrichment (interaction score).
For the sequence “GGCUAGAACUAGUGGAUCCCCCGGCGCCCGGCGGCUCGAGCCCGGGUAAGUUUAAAUAGUCUGCAUGCCGCCGGGCGCCAUGCCUGCAGGUCGACUCUAGAAAACAUG”, the binding signal with PUM1 PUF domain R7-TVV is 3.71 log2 enrichment (interaction score).
Consider “GGCUAGAACUAGUGGAUCCCCCGGCGCCCGGCGGCUCGAGCCCGGGUAAGUGUAAGUAGUCUGCAUGCCGCCGGGCGCCAUGCCUGCAGGUCGACUCUAGAAAACAUG”, for which the binding signal in the assay with PUM1 PUF domain R3-RCD is 2.53 log2 enrichment (interaction score); with PUM1 PUF domain R3-VRS, 0.45 log2 enrichment (interaction score).
On to “GGCUAGAACUAGUGGAUCCCCCGGCGCCCGGCGGCUCGAGCCCGGGUAAGUGUAAAUAGUCUGCAUGCCGCCGGGCGCCAUGCCUGCAGGUCGACUCUAGAAAACAUG”, for which the binding signal in the assay with PUM1 PUF domain R5-KRS is 1.71 log2 enrichment (interaction score); in the assay with PUM1 PUF domain R4-MFN, 2.97 log2 enrichment (interaction score); with PUM1 PUF domain R3-VRS it was 3.88 log2 enrichment (interaction score); with PUM1 PUF domain R6-IWK it was 2.18 log2 enrichment (interaction score).
In the case of “GGCUAGAACUAGUGGAUCCCCCGGCGCCCGGCGGCUCGAGCCCGGGUAAGUGUAAAUCGUCUGCAUGCCGCCGGGCGCCAUGCCUGCAGGUCGACUCUAGAAAACAUG”, the results for the binding signal with PUM1 PUF domain R1-GYK and in the assay with PUM1 PUF domain R1-RLV were 5.06 log2 enrichment (interaction score) and 2.36 log2 enrichment (interaction score), respectively.
Consider “GGCUAGAACUAGUGGAUCCCCCGGCGCCCGGCGGCUCGAGCCCGGGUAAGUGUAAAUUGUCUGCAUGCCGCCGGGCGCCAUGCCUGCAGGUCGACUCUAGAAAACAUG”, for which, in the assay with PUM1 PUF domain R1-RLV, the binding signal was 2.9 log2 enrichment (interaction score).

The values are drawn from publication PMC8384837, “Expanding the binding specificity for RNA recognition by a PUF domain”.
